In PubChem BioAssay (Tox21):
Several values for one entry are separate records, joined by “and”; a condition that tells them apart may be missing. Identical values can stand only once. Results filed as inconclusive are left out. Some compounds were tested as several samples or in several runs, with calls that do not always agree. Activity calls are given as the source filed them. Unless noted, calls come from the whole dose curve; as a rule, active = well fitted curve in the direction sought with a large enough effect in the repeat runs; inconclusive = weak or mixed curves; inactive = no such curve, though single readings can be large; an effect the other way counts as inactive or inconclusive.

Tests used:
[1] = qHTS assay to identify aromatase inhibitors - cell viability counter screen (AID 743084);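 note: cells stimulated with testosterone during compound exposure; nearly all actives have a fitted effect of over 55% in size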; note: potency is the fitted concentration of half-maximal effect
[2] = biological target: Peroxisome proliferator-activated receptor gamma (Homo sapiens) (UniProt P37231); assay: qHTS assay to identify small molecule agonists of the peroxisome proliferator-activated receptor gamma (PPARg) signaling pathway (AID 743094; active = well fitted activation curve with a large enough effect in the signal ratio in the repeat runs, not every such curve was filed as active; the % refers to the signal ratio)
In short: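 Cells from the PPARg UAS-bla HEK293H line are plated and incubated 5 h at 37C. Compounds in DMSO are pinned in and left 17 h at 37C. LiveBLAzer B/G substrate is then added for 1 h at room temperature before fluorescence is measured.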

[3] = qHTS assay to identify small molecule antagonists of the peroxisome proliferator-activated receptor gamma (PPARg) signaling pathway - cell viability counter screen (AID 743194); note: nearly all actives have a fitted effect of over 55% in size; note: potency is the fitted concentration of half-maximal effect
In short: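 PPARg-UAS-bla HEK293H cells were plated, rested 5 h at 37 C, then treated with compounds plus rosiglitazone (50 nM final) for 17 h at 37 C; viability was then read by CellTiter-Glo luminescence after 30 min at room temperature.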

[4] = qHTS assay for small molecule agonists of the antioxidant response element (ARE) signaling pathway - cell viability counter screen (AID 743203; calls by dose curve; note: nearly all actives have a fitted effect of over 55% in size; note: potency is the fitted concentration of half-maximal effect)
In short: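 Cytotoxicity was tested in parallel with the ARE reporter screen. ARE-bla HepG2 cells were exposed to compounds for 16 hrs, and viability was taken from CellTiter-Glo luminescence.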

[5] = qHTS assay for small molecule activators of the heat shock response signaling pathway - cell viability counter screen (AID 743209); note: nearly all actives have a fitted effect of over 50% in size; note: potency is the fitted concentration of half-maximal effect
In short: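 Cytotoxicity counter screen run in parallel with the HSE beta-lactamase reporter, using the same wells. HeLa HSE-bla cells received compound for 5 h at 37 C; ATP-based CellTiter-Glo luminescence was measured after 30 min at room temperature.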

[6] = qHTS assay to identify small molecule agonists of the peroxisome proliferator-activated receptor delta (PPARd) signaling pathway - cell viability counter screen (AID 743211); note: nearly all actives have a fitted effect of over 55% in size; note: potency is the fitted concentration of half-maximal effect
In short: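 PPARd-bla HEK293H cells (UAS-beta-lactamase reporter) were treated with compounds for 17 h at 37 C. Viability was then read in the same wells by CellTiter-Glo luminescence after 30 min at room temperature.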

[7] = qHTS assay to identify small molecule agonists of the farnesoid-X-receptor (FXR) signaling pathway - cell viability counter screen (AID 743218); note: nearly all actives have a fitted effect of over 45% in size; note: potency is the fitted concentration of half-maximal effect
In short: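 Cells were seeded, left 5 h at 37 C and 5% CO2, then dosed with compound in DMSO for 16 h. After the beta-lactamase FRET read, CellTiter-Glo was added and luminescence measured 30 min later.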

[8] = qHTS assay to identify small molecule antagonists of the farnesoid-X-receptor (FXR) signaling pathway - cell viability counter screen (AID 743221; active = well fitted cell-killing curve with a large enough effect in the repeat runs, not every such curve was filed as active; note: nearly all actives have a fitted effect of over 50% in size; note: potency is the fitted concentration of half-maximal effect)
In short: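 FXR-UAS-bla HEK 293T cells were treated with test compounds plus chenodeoxycholic acid (50 uM final) for 16 h at 37 C. Cell viability in the same wells was then read as CellTiter-Glo luminescence after 30 min at room temperature.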

[9] = biological target: Aryl hydrocarbon receptor (Homo sapiens) (UniProt P35869); assay: qHTS assay to identify small molecule that activate the aryl hydrocarbon receptor (AhR) signaling pathway (AID 743085); note: nearly all actives have a fitted effect of over 15% in size; note: potency is the fitted concentration of half-maximal effect;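 for activation: HG2L7.5c1 human HepG2 liver cells with stably integrated DRE-driven firefly reporter; series mostly up to about 70 µM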
In short: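 HepG2 cells (HG2L7.5c1) stably carrying a firefly luciferase reporter driven by 20 dioxin responsive elements were exposed to compound for 24 h at 37C after a 5 h settling period; luminescence rise (ONE-Glo) indicated activation.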

[10] = qHTS assay to identify small molecule antagonists of the peroxisome proliferator-activated receptor delta (PPARd) signaling pathway - cell viability counter screen (AID 743213); note: nearly all actives have a fitted effect of over 50% in size; note: potency is the fitted concentration of half-maximal effect
In short: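 HEK293H PPARd UAS-bla cells, 5 h pre-incubation, compound + L165041 300 nM final, 17 h 37 C; B/G FRET substrate 2 h RT; then CellTiter-Glo 30 min RT, luminescence.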

[11] = biological target: Vitamin D3 receptor (Homo sapiens) (UniProt P11473); assay: qHTS assay to identify small molecule agonists of the vitamin D receptor (VDR) signaling pathway (AID 743222; calls by dose curve; note: potency is the fitted concentration of half-maximal effect)
In short: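 Cells carrying a VDR-driven beta-lactamase reporter are seeded at 2,000 per well and rested 4 h. Compounds in DMSO are added for 16 h at 37C, and FRET substrate fluorescence is measured after 2 h at room temperature.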

[12] = biological target: Vitamin D3 receptor (Homo sapiens) (UniProt P11473); assay: qHTS assay to identify small molecule antagonists of the vitamin D receptor (VDR) signaling pathway (AID 743223; active = well fitted inhibition curve with a large enough effect in the signal ratio in the repeat runs, not every such curve was filed as active; the % refers to the signal ratio)
In short: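 VDR-bla cells were plated, incubated 4 h at 37C, then given compound and 1alpha,25-dihydroxyvitamin D3 (3 nM final). After 16 h at 37C, LiveBLAzer B/G FRET substrate was added for 2 h at room temperature and fluorescence read.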

[13] = qHTS assay to identify small molecule that activate the aryl hydrocarbon receptor (AhR) signaling pathway - cell viability counter screen (AID 743086); note: nearly all actives have a fitted effect of over 45% in size; note: potency is the fitted concentration of half-maximal effect
In short: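 HepG2-AhR-luc (HG2L7.5c1) cells, 4000/well, were preincubated 5 h at 37C, exposed to compound in qHTS format for 24 hr at 37C, then given CellTiter-Fluor for 30 min; viability was read as fluorescence in the reporter wells.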

[14] = qHTS assay for small molecule activators of the heat shock response signaling pathway (AID 743210; active = well fitted activation curve with a large enough effect in the signal ratio in the repeat runs, with a control signal flat, not every such curve was filed as active; the % refers to the signal ratio;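 note: HeLa cells with beta-lactamase reporter driven by heat shock elements; series mostly up to about 63 µM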)
In short: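 Activation of heat shock element-controlled beta-lactamase expression is measured in HeLa cells by LiveBLAzer FRET fluorescence, with compound exposure lasting 5 h at 37 C and substrate loading 2.5 h at room temperature.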

[15] = biological target: Peroxisome proliferator-activated receptor delta (Homo sapiens) (UniProt Q03181); assay: qHTS assay to identify small molecule agonists of the peroxisome proliferator-activated receptor delta (PPARd) signaling pathway (AID 743212; calls by dose curve)
In short: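 Cells expressing a UAS-driven beta-lactamase reporter (PPARd-bla HEK293H) were given test compounds after a 5 h settle and kept at 37 C. Reporter activity was then measured as FRET fluorescence using LiveBLAzer B/G substrate.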

[16] = biological target: Bile acid receptor (Homo sapiens) (UniProt Q96RI1); assay: qHTS assay to identify small molecule agonists of the farnesoid-X-receptor (FXR) signaling pathway (AID 743220; active = well fitted activation curve with a large enough effect in the signal ratio in the repeat runs, not every such curve was filed as active; the % refers to the signal ratio)
In short: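 FXR-UAS-bla HEK 293T cells carrying a UAS-driven beta-lactamase reporter were plated for 5 h at 37C/5% CO2, then exposed to DMSO-dissolved Tox21 10K compounds for 16 h at 37C. A LiveBLAzer B/G FRET substrate was loaded for 2 h at room temperature before fluorescence reading.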

[17] = biological target: Peroxisome proliferator-activated receptor gamma (Homo sapiens) (UniProt P37231); assay: qHTS assay to identify small molecule antagonists of the peroxisome proliferator-activated receptor gamma (PPARg) signaling pathway (AID 743191; calls by dose curve; note: nearly all actives have a fitted effect of over 30% in size; note: potency is the fitted concentration of half-maximal effect)
In short: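 GeneBLAzer PPARg UAS-bla HEK293H cells carrying a UAS-driven beta-lactamase reporter were plated at 3000 cells/well, preincubated 5 h at 37C, then given compound for 17 h at 37C; LiveBLAzer B/G FRET substrate was read after 1 h at room temperature.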

[18] = biological target: Peroxisome proliferator-activated receptor delta (Homo sapiens) (UniProt Q03181); assay: qHTS assay to identify small molecule antagonists of the peroxisome proliferator-activated receptor delta (PPARd) signaling pathway (AID 743215; active = well fitted inhibition curve with a large enough effect in the signal ratio in the repeat runs, not every such curve was filed as active; the % refers to the signal ratio;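 note: cells stimulated with agonist L165041 at 300 nM final during compound exposure; series mostly up to about 62 µM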)
In short: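 Cells: HEK293H with a UAS-driven beta-lactamase reporter responsive to PPARd. Compounds were co-added with L165041 (300 nM, final) and incubated 17 h at 37 C before a 2 h room-temperature FRET substrate step and fluorescence reading.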

[19] = qHTS assay for small molecule agonists of the antioxidant response element (ARE) signaling pathway (AID 743202; active = well fitted activation curve with a large enough effect in the signal ratio in the repeat runs, not every such curve was filed as active; the % refers to the signal ratio; note: potency is the fitted concentration of half-maximal effect)
In short: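 Steps: seed ARE-bla HepG2 cells (2,000/well); incubate 5 h at 37 C; add compounds by pin tool; incubate 16 h at 37 C; add FRET substrate; read fluorescence after 2 h at RT.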

[20] = biological target: Bile acid receptor (Homo sapiens) (UniProt Q96RI1); assay: qHTS assay to identify small molecule antagonists of the farnesoid-X-receptor (FXR) signaling pathway (AID 743217; active = well fitted inhibition curve with a large enough effect in the signal ratio in the repeat runs, not every such curve was filed as active; the % refers to the signal ratio)
In short: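 Cells carrying a UAS-driven beta-lactamase reporter (GeneBLAzer FXR-UAS-bla HEK 293T) were plated and rested 5 h at 37 °C. Compounds in DMSO were added alongside chenodeoxycholic acid agonist at 50 uM final and left 16 h at 37 °C before FRET substrate readout.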

Measured: Potency

Chain of Peroxisome proliferator-activated receptor delta (Homo sapiens) (Q03181 whole entry, looked up): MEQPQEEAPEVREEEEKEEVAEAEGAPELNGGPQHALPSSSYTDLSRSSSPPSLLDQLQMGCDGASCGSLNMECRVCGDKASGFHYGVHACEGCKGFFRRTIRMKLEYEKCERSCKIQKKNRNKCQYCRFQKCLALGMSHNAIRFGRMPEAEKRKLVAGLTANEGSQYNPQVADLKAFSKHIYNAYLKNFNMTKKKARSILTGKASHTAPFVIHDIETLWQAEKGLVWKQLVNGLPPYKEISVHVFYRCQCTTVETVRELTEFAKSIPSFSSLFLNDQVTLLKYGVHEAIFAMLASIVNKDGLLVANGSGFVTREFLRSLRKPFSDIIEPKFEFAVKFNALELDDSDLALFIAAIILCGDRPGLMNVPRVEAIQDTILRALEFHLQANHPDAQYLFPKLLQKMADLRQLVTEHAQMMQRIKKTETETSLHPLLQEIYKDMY
Chain of Aryl hydrocarbon receptor (Homo sapiens) (P35869 whole entry, looked up): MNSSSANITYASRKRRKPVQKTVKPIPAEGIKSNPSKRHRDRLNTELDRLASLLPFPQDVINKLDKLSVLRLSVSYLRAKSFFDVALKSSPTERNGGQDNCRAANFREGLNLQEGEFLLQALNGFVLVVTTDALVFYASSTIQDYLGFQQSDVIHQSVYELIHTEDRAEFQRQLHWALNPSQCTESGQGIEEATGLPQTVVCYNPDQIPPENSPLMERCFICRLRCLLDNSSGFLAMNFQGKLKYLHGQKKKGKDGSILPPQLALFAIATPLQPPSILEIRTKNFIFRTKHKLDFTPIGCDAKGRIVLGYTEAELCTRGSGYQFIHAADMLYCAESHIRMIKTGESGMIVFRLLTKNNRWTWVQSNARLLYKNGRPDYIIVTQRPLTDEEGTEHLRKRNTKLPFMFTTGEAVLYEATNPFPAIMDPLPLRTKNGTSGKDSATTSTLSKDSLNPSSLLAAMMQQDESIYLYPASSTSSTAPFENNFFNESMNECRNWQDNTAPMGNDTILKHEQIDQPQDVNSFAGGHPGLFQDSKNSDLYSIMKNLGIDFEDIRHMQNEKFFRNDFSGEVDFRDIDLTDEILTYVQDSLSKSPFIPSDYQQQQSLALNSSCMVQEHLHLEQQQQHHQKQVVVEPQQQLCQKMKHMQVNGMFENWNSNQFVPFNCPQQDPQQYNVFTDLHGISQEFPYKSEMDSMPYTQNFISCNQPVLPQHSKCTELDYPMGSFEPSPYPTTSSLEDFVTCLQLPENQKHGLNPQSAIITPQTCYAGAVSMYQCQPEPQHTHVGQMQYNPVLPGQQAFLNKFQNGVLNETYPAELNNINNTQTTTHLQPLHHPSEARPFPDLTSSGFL
Chain of Vitamin D3 receptor (Homo sapiens) (P11473 whole entry, looked up): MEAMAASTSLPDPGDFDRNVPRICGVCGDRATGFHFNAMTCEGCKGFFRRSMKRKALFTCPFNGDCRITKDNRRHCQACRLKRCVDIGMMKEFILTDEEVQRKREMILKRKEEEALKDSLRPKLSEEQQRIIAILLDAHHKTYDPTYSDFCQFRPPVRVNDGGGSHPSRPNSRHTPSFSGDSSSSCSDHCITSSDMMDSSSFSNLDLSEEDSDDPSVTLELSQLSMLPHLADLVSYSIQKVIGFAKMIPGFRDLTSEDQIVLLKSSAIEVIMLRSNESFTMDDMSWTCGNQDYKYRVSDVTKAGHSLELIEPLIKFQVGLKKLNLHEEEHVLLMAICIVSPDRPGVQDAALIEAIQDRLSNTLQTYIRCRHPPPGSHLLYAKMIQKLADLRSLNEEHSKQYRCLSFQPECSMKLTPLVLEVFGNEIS
Chain of Peroxisome proliferator-activated receptor gamma (Homo sapiens) (P37231 whole entry, looked up): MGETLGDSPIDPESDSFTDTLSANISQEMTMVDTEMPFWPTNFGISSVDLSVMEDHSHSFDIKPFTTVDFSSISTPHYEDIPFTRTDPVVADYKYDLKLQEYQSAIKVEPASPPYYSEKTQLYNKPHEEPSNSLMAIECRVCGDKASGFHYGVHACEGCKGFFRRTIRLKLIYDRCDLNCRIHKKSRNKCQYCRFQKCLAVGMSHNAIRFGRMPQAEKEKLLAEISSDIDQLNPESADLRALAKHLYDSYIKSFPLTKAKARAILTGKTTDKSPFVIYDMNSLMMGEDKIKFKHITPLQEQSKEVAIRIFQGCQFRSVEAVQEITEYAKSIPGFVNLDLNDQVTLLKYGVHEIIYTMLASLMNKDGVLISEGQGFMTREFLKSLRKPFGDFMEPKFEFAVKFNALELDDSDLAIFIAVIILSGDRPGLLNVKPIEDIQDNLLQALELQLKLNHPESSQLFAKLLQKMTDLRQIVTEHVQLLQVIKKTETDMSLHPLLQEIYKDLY
Chain of Bile acid receptor (Homo sapiens) (Q96RI1 whole entry, looked up): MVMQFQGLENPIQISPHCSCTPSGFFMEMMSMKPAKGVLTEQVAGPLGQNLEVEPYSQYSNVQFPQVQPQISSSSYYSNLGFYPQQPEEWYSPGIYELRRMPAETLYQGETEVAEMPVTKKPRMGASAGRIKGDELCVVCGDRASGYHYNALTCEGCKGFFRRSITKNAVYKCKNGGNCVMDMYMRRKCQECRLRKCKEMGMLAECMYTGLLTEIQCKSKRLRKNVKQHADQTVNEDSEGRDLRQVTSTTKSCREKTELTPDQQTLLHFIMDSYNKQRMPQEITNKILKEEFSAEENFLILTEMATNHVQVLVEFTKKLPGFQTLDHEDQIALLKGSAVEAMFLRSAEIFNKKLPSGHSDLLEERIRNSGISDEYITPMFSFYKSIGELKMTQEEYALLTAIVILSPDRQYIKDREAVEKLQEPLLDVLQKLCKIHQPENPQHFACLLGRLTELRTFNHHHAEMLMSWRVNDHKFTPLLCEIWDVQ

CCCC(=O)OC[C@@H](OC(=O)CCC)[C@@H](OC(=O)CCC)[C@H](Cn1c2nc(=O)[nH]c(=O)c-2nc2cc(C)c(C)cc21)OC(=O)CCC
active: [4] 26.6 µM
inactive: [1] | [2] | [3] | [5] | [6] | [7] | [8]

Cc1cccc2c1cc1ccc3cccc4ccc2c1c34
active: [9] 0.558 µM | [11] 3.16 µM
inactive: [3] | [4] | [6] | [10] | [7] | [12]

O=C(NOCC1CC1)c1ccc(F)c(F)c1Nc1ccc(I)cc1Cl
active: [3] 13.3 µM | [5] 29.8 µM
inactive: [9] | [2] | [10] | [7] | [8] | [11]

CCCCCCOC(=O)c1ccc(O)cc1
inactive: [13] | [2] | [3] | [4] | [14] | [15] | [7] | [16] | [8] | [11]
38.9 µM (active) and inactive: [6]

OCCN1CCN(CC/C=C2/c3ccccc3Sc3ccc(C(F)(F)F)cc32)CC1
active: [4] 29.8 µM | [6] 26.6 µM | [10] 23.7 µM | [7] 26.6 µM | [8] 23.7 µM
inactive: [9] | [14] | [16]

Oc1ccc(Cl)cc1Sc1cc(Cl)ccc1O
inactive: [9] | [13] | [2] | [16] | [11] | [12]
active: [17] 13.3 µM | [3] 4.89 µM and 5.96 µM | [4] 61 µM and 29.8 µM | [5] 38.8 µM | [6] 19.5 µM and 26.6 µM | [10] 24.5 µM | [7] 34.6 µM and 29.8 µM

CCOc1ccc2nc3cc(N)ccc3c(N)c2c1
inactive: [13] | [3] | [10] | [18] | [7]
active: [9] 11.9 µM

O=CC=C(c1ccccc1)c1ccccc1
active: [19] 43.6 µM
inactive: [9] | [13] | [5] | [15] | [20]

O=c1c(-c2ccccc2)c1-c1ccccc1
inactive: [9] | [13] | [4] | [5] | [16]
active: [7] 9.44 µM | [8] 13.3 µM

N=C1N=C(N)c2ccccc21
active: [1] 61.1 µM | [19] 19.3 µM | [4] 54.5 µM | [5] 49 µM
inactive: [3] | [10] | [7] | [11]

Cc1cc2c(cc1C(F)(F)F)N(C(=O)Nc1ccc(Oc3cccnc3C)nc1)CC2
inactive: [9] | [13] | [2] | [3] | [5] | [15] | [16] | [11]
active: [4] 34.9 µM | [6] 44.3 µM | [10] 19.8 µM | [7] 35.2 µM

O=C1CCCCCN1SSN1CCCCCC1=O
not listed: [1] | [7] | [11] | [14] | [18]
inactive: all other assays above

CSc1ccc2c(c1)C(N1CCN(C)CC1)Cc1ccccc1S2 (configuration not stated)
active: [13] 29.8 µM | [3] 18.8 µM | [6] 29.8 µM | [10] 16.8 µM | [7] 26.6 µM
inactive: [9] | [14] | [20] | [16]

O=C1c2ccccc2Cc2ccccc21
not listed: [1] | [4] | [5] | [16] | [17] | [20]
inactive: all other assays above

N=C1N=C(N)c2cc3ccccc3cc21
active: [1] 61.1 µM | [3] 54.9 µM | [4] 43.3 µM | [5] 25.9 µM | [7] 44.8 µM | [8] 54.9 µM

C[n+]1ccn(Cc2ccccc2)c1
not listed: [1] | [5] | [12] | [15] | [17] | [18] | [19]
inactive: all other assays above

OCCN(CCO)c1nc(N2CCCCC2)c2nc(N(CCO)CCO)nc(N3CCCCC3)c2n1
inactive: [9] | [3] | [4] | [7] | [8]
